According to PubChem BioAssay (Tox21):
Inconclusive results are not listed. Where a call stands in place of a potency, no number is given. Active and inactive are the calls of the source. Calls follow the shape of the dose curve; as a rule, active = well fitted cell-killing curve with a large enough effect in the repeat runs; inconclusive = weak or mixed curves; inactive = no such curve, though single readings can be large or run the other way.

experiment: qHTS assay to identify small molecule antagonists of the androgen receptor (AR) signaling pathway - cell viability counter screen (AID 743033; also: nearly all actives have a fitted effect of over 45% in size); details: AR-bla HEK293 viability, CellTiter-Glo luminescence, 16 h; series mostly up to 58.5 µM
Description: National Center for Advancing Translational Sciences [NCATS]
NIH Chemical Genomics Center [NCGC]
U.S. Environmental Protection Agency [EPA]
National Institutes of Environmental Health Sciences [NIEHS]
National Toxicology Program [NTP]
U.S. Food and Drug Administration [FDA]
Androgen receptor (AR), a nuclear hormone receptor, plays a critical role in AR-dependent prostate cancer and other androgen related diseases. Endocrine disrupting chemicals (EDCs) and their interactions with steroid hormone receptors like AR may cause disruption of normal endocrine function as well as interfere with metabolic homeostasis, reproduction, developmental and behavioral functions. To identify the compounds that inhibit AR signaling, GeneBLAzer AR-UAS-bla-GripTite cell line (Invitrogen, Carlsbad, CA, USA) containing a beta-lactamase reporter gene under control of an Upstream Activator Sequence (UAS) stably integrated into HEK293 cells was used to screen the Tox21 10K compound library. The cytotoxicity of the Tox21 compound library against the AR-bla cell line was tested in parallel by measuring the cell viability using CellTiter-Glo assay in the same wells.
Tox21 Assay Protocol Summary:
AR-bla cells were dispensed at 2,000 cells/5 uL of assay medium per well into black wall/clear-bottom 1536-well plates using a Multidrop Combi (ThermoFisher Scientific, Waltham, MA) dispenser. After the assay plates were incubated at a 37C and 5% CO2 for 4 hr, 23 nL of compounds dissolved in DMSO, positive controls or DMSO only was transferred to the assay plate by a Pintool station (Kalypsys, San Diego, CA), followed by addition of 1 uL of agonist (R1881) in culture medium using a Bioraptr Flying Reagent Dispenser (FRD) workstation (Beckman Coulter, Indianapolis, IN, USA). The plates were incubated at a 37C and 5% CO2 for 16 h. After 1 uL of LiveBLAzerTM B/G FRET substrate was added using a Bioraptr FRD, the plates were incubated at room temperature for 2 h and fluorescence intensity was measured by an Envision plate reader (PerkinElmer, Shelton, CT). For cell viability readout that measures cytotoxicity, 4 ul/well of CellTiter-Glo reagent was added into the assay plates using a Bioraptr FRD. After 30 min incubation at room temperature, the luminescence intensity in the plates was measured using a ViewLux (PerkinElmer) plate reader.
Potency is read from the fitted curve at half-maximal effect.

SMILES | Potency
CC(C)C[C@H](NC(=O)[C@H](Cc1ccccc1)NC(=O)c1cnccn1)B(O)O | 7.6 nM (active)
CCOc1ccccc1O | inactive
CCOC(=O)CC(O)(CC(=O)OCC)C(=O)OCC | inactive
CC1(C)[C@@H]2CC[C@]3(C2)[C@@H]1C(=O)CCC3(C)C | inactive
COc1cc(CNC(=O)CCCC/C=C/C(C)C)ccc1O | inactive
CC1=C(C)C(=O)C(CCCCC#CCCCC#CCO)=C(C)C1=O | inactive
CC(O)C(C)O (stereo not given) | inactive
OCCCO | inactive
CC1(C)CC(=O)CC(C)(C)N1 | inactive
O=C(O)c1c2ccccc2cc2ccccc12 | inactive
CCOc1ccc(NC(C)=O)cc1N | inactive
O=C(O)c1ccc2c(c1)nc(C(=O)NC1CCN(C3CC3)CC1)n2Cc1cc(-c2ccc(Cl)s2)on1 | inactive
CCOc1cc(OCC)c(C(C)=O)cc1OCC | inactive
CCC(C)CCCC(C)(C)O (stereo not given) | inactive
Cc1ccccc1CCO | inactive
CCCCOc1ccc(N)cc1 | inactive
CCC(C)C1N=C(C)C(C)S1 (stereo not given) | inactive
CCCCCCCCNC | inactive
Cc1c(N=C=O)cccc1N=C=O | inactive
CC(=O)Oc1cccc2c1C(=O)c1c(OC(C)=O)cc(C(=O)O)cc1C2=O | inactive

SMILES | Potency
N#CCCCC(C#N)CCC#N (stereo not given) | inactive
FC1(F)C(F)(F)C(F)(F)C2(F)C(F)(C1(F)F)C(F)(F)C(F)(F)C1(F)C(F)(F)C(F)(F)C(F)(F)C(F)(F)C12F (stereo not given) | inactive
CCC[Si](OC)(OC)OC | inactive
CCc1ccc2c(c1)C(=O)c1ccccc1C2=O | inactive
c1ccc(-c2ccc(-c3ccccc3)cc2)cc1 | inactive
CO[C@@H]1[C@@H](O[C@@H]2O[C@H](C)[C@@H](O[C@H]3C[C@@](C)(O)[C@@H](O)[C@H](C)O3)[C@H](N(C)C)[C@H]2O)[C@@H](CC=O)C[C@@H](C)[C@@H](O[C@@H]2CC[C@H](N(C)C)[C@@H](C)O2)/C=C/C=C/C[C@@H](C)OC(=O)C[C@H]1OC(C)=O | inactive
CC(C)(O)C(=O)O | inactive
CC(=O)CC/C=C(\C)CC/C=C(\C)CC/C=C(\C)CCC=C(C)C | inactive
Nc1ccc(-c2ccc(F)cc2)cc1 | inactive
COc1ccc(C(=O)c2ccc(C)cc2)c(O)c1 | inactive
CC(C)CCCCCCCOC(=O)c1ccc(C(=O)OCCCCCCCC(C)C)c(C(=O)OCCCCCCCC(C)C)c1 | inactive
C=CC(C)(O)CC/C=C(/C)CCC=C(C)C (stereo not given) | inactive
Oc1ccc(CCNCCCCCCNCCc2ccccc2)cc1O | inactive
CO[C@@H]1COCC[C@@H]1N[C@@H]1CC[C@@](C(=O)N2CCc3ncc(C(F)(F)F)cc3C2)(C(C)C)C1 | inactive
CCCCCCCCCC(C)C=O (stereo not given) | inactive
CC(C)=CCCC(C)C=O (stereo not given) | inactive
C[C@@H](O)[C@H]1C(=O)N2C(C(=O)O)=C(S[C@@H]3CN[C@H](CNS(N)(=O)=O)C3)[C@H](C)[C@H]12 | inactive
SCCOCCOCCS | inactive
O=C(Cl)c1cc(Cl)cc(Cl)c1 | inactive
O=C(O)CCc1nc2ccccc2[nH]1 | inactive
